These sequences were tested against LGALS7B (assay: pooled miR-30 sensor sort-seq; sequence = guide strand). Settings: shRNA.
Work on TTGCTGTTGAAGACCACCTCCG yielded a sensor-assay potency score (higher = more potent) of -0.31.
With TGAAATGCAGGGCGGCATCGGA the sensor-assay potency score (higher = more potent) was -1.07.
For TTTACATGGAACCTGCTGGCAT, the sensor-assay potency score (higher = more potent) was -0.552.
TTGGGAGGAACCAAGCCGCGAA showed a sensor-assay potency score (higher = more potent) of -0.897.
Work on ATGATGAGCACCTCGAAGGGCT yielded a sensor-assay potency score (higher = more potent) of -0.649.
Sequence TGAAGCCGTCGTCTGACGCGAT has a sensor-assay potency score (higher = more potent) of -0.633.
Work on TTGAAGACCACCTCCGACGTGT yielded a sensor-assay potency score (higher = more potent) of 0.725.

What follows are sequences tested against LHCGR in the same assay as above. Settings: shRNA.
For TCCATTGTGCATCTTCTCCAGA, the sensor-assay potency score (higher = more potent) was -0.921.
Sequence TAATCGCAGCTTTTGGTCCAGG has a sensor-assay potency score (higher = more potent) of -1.08.
TATAGTTTGAGTGTTACAGATT gave a sensor-assay potency score (higher = more potent) of -0.877.
Sequence TAACTCAGCACATTTGTAGTGT has a sensor-assay potency score (higher = more potent) of 0.247.
Work on TTTGGTGGAAGAAATATCCAAG yielded a sensor-assay potency score (higher = more potent) of -0.193.
TAAGCTGAAAAATCTTTCCTTC showed a sensor-assay potency score (higher = more potent) of 0.265.
Work on TTCACTTTCCTTACTGTGCTTT yielded a sensor-assay potency score (higher = more potent) of 0.168.
In the case of TTGACAAATGTTTCTCTTGATG, the sensor-assay potency score (higher = more potent) was -1.44.
With TAGTCGAGTGAGACCGGCCGTG the sensor-assay potency score (higher = more potent) was -0.508.
TTACTGTGCTTTCACATTGTTT gave a sensor-assay potency score (higher = more potent) of -1.55.
In the case of TTATTTGATCCAGTGAAGCCAT, the sensor-assay potency score (higher = more potent) was -0.633.
Work on TTGGTAGCCATTAATTCTGGGT yielded a sensor-assay potency score (higher = more potent) of -0.032.

The sequences below were run against LHFPL3 in the same assay as above. Settings: shRNA.
In the case of TACTTGTCTGTCTTTTCTCCAC, the sensor-assay potency score (higher = more potent) was -0.0892.
For TAATCCATGATCACATCTCTTT, the sensor-assay potency score (higher = more potent) was -0.691.
With TATCTTGTACACAGTGGCCGTG the sensor-assay potency score (higher = more potent) was -0.302.
Work on TTTACTTCATCTGAGTCCCAGC yielded a sensor-assay potency score (higher = more potent) of -0.606.
Sequence TTTTACTTCATCTGAGTCCCAG has a sensor-assay potency score (higher = more potent) of 0.0126.
TTAGTTGTTAACTACTTCCAGA gave a sensor-assay potency score (higher = more potent) of -0.755.
Sequence TTAAACAGAACACAGACTTGGT has a sensor-assay potency score (higher = more potent) of 0.0174.
With TAGCCTATAATATTACACGTGA the sensor-assay potency score (higher = more potent) was -0.577.
ATATCTTGTACACAGTGGCCGT gave a sensor-assay potency score (higher = more potent) of -1.29.
With TACATGTTAACTCTAGAGCATT the sensor-assay potency score (higher = more potent) was -1.25.
TTAGCTTGTGTTCATTCTCAGG showed a sensor-assay potency score (higher = more potent) of -1.28.
TAAAATAGGAATGTGGTCCTAA was tested, and the sensor-assay potency score (higher = more potent) was 0.497.

What follows are sequences tested against LHFPL4 in the same assay as above. Settings: shRNA.
Sequence AAAATCTTTGTTCTCCGGCTTG has a sensor-assay potency score (higher = more potent) of -0.289.
With AAATCTTTGTTCTCCGGCTTGA the sensor-assay potency score (higher = more potent) was -0.165.
TGGATGAAGACCACCACGTTGA was tested, and the sensor-assay potency score (higher = more potent) was -0.905.
Work on AAGTCGGTGAAGGAGCCCCGGC yielded a sensor-assay potency score (higher = more potent) of -1.53.
TAGACCGTAGCCGTGTTGCAGA was tested, and the sensor-assay potency score (higher = more potent) was -0.559.
ATCTTGTAGACCGTAGCCGTGT showed a sensor-assay potency score (higher = more potent) of -0.823.
AAGAGCTGCATCCAGGCGCAGA gave a sensor-assay potency score (higher = more potent) of -1.19.
Sequence TCCGCATGTAGTGCTCGTGGTA has a sensor-assay potency score (higher = more potent) of -1.39.

Reference: the OligoGym collection
